Source: PubChem BioAssay
Active and inactive are the calls of the source.

Legend:
Albumin (Bos taurus) = Albumin (Bos taurus) (UniProt P02769); assay: bovine serum albumin binders on microarray, profiling panel, artefact control for SMM control protein annotation, biochemical, small-molecule microarray, Alexa647 label, 635/667 nm fluorescence (AID 1118); conditions: BSA-A647 binding, fluorescence 635 nm, higher = more signal;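 also: score merges 667 nm emission intensity and signal-to-noise per printed compound spot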
Chain of Albumin (Bos taurus) (P02769 whole entry, looked up): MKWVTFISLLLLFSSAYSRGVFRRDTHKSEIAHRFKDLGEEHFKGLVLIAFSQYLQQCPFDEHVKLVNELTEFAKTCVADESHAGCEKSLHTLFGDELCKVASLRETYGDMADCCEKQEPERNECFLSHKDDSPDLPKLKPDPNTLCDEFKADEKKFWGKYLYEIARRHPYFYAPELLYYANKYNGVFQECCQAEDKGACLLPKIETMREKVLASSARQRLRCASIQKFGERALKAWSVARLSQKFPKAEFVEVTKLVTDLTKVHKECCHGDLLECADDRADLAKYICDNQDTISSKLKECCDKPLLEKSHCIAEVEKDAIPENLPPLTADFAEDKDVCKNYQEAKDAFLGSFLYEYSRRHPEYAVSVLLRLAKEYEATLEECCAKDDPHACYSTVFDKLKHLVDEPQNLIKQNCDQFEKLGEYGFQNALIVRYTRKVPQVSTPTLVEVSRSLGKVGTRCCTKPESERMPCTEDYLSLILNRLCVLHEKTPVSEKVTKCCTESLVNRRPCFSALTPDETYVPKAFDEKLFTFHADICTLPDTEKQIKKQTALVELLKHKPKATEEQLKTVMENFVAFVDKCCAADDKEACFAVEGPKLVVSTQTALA

[1] = small-molecule microarray binders of probe aXIP, primary screen, biochemical, NeuroSMM set, 635/667 nm fluorescence (AID 1119); conditions: higher = more signal, called active from +8 up or from −8 down;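 also: probe is the protein aXip251-270 applied at 1 µg/mL to compound-printed slides; binding of probe to printed compounds measured as 667 nm fluorescence plus signal to noise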
[2] = small-molecule binders of probe aNOTCH3, primary screen, biochemical, small-molecule microarray, 635/667 nm fluorescence (AID 1120); conditions: higher = more signal;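 also: probe is a biotin-tagged antibody raised against NOTCH3 rather than NOTCH3 protein; score merges spot fluorescence near 667 nm with spot signal to noise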
[3] = small-molecule binders of probe aNOTCH2, primary screen, biochemical, small-molecule microarray, 635/667 nm fluorescence (AID 1121); conditions: higher = more signal;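 also: score merges feature fluorescence read at 667 nm with its signal to noise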
[4] = target: Carbonic anhydrase 2 (Homo sapiens) (UniProt P00918); assay: CAII small-molecule binders, profiling panel, biochemical, small-molecule microarray, Alexa647-labelled CAII (AID 1122); conditions: CAII-A647 binding fluorescence, higher = more signal
[5] = COS7 lysate on small-molecule microarray, probe aHis, 635 nm (AID 1123); conditions: COS7 cell lysate, fluorescence, higher = more signal;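 also: z-score combines 667nm fluorescence intensity with signal-to-noise per printed compound spot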
[6] = compound binding in COS7 lysate, probe aLAP1, primary screen, cell lysate, small-molecule microarray (AID 1124); conditions: probe aLAP1, fluorescence, higher = more signal;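 also: lysate comes from COS7 cells expressing LAP1 and is applied at 0.3 µg/mL; score merges spot fluorescence near 667 nm with signal-to-noise over triplicate slides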
Sam68 (KHDRBS1) = assay: Sam68 small-molecule binders, primary screen, biochemical, small-molecule microarray, 635 nm fluorescence (AID 1125); conditions: small-molecule microarray binding, higher = more signal;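 also: score merges 667 nm channel intensity with signal to noise over triplicate slides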
[7] = tested on: Chordin-like protein 2 (CHRDL2); assay: CHRDL2 small-molecule binders, primary screen, biochemical, small-molecule microarray, 635 nm fluorescence (AID 1126); conditions: small-molecule microarray binding, fluorescence 635 nm; higher = more signal;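 also: printed compound slides probed with Chrdl2 protein at 4 µg/mL for 1 h at 4 C; score merges 667 nm emission intensity with signal to noise over three replicate slides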
[8] = target: Concanavalin-A (Canavalia ensiformis) (UniProt P02866); assay: ConA small-molecule binders, primary screen, artefact control for SMM control protein annotation, biochemical, small-molecule microarray, Alexa647 label, 635 nm (AID 1127); conditions: ConA-A647 binding fluorescence, higher = more signal;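 also: z combines 667 nm emission intensity with signal-to-noise across three replicate slides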
Chain of Concanavalin-A (Canavalia ensiformis) (P02866 whole entry, looked up): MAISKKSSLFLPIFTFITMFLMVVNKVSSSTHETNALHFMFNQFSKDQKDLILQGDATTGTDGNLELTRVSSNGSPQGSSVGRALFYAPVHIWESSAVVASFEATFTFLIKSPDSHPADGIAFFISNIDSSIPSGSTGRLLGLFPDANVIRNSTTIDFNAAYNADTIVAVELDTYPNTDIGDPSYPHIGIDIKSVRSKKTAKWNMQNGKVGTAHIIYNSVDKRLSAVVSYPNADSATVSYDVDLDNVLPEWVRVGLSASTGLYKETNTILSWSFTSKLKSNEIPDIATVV

[9] = anti-His antibody binders, primary screen, artefact control for SMM control protein annotation, biochemical, small-molecule microarray, 635 nm fluorescence (AID 1128); conditions: anti-His Alexa647 antibody binding, higher = more signal;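 also: score merges feature fluorescence with signal-to-noise for each printed compound spot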
[10] = tested on: Human papillomavirus type 1a E7 protein (residues 1-88); assay: HPV1a E7 small-molecule binders, primary screen, biochemical, small-molecule microarray, residues 1-88, 635 nm (AID 1129); conditions: small-molecule microarray binding, fluorescence 635 nm; higher = more signal
[11] = target: Focal adhesion kinase 1 (Homo sapiens) (UniProt Q05397); assay: small-molecule microarray binders of FAK, primary screen, biochemical, 635/667 nm fluorescence, BSA, DTT (AID 1130); conditions: PTK2 binding, 635 nm fluorescence, higher = more signal;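 also: composite of spot emission at 667 nm and signal to noise over triplicate slides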
Chain of Focal adhesion kinase 1 (Homo sapiens) (Q05397 whole entry, looked up): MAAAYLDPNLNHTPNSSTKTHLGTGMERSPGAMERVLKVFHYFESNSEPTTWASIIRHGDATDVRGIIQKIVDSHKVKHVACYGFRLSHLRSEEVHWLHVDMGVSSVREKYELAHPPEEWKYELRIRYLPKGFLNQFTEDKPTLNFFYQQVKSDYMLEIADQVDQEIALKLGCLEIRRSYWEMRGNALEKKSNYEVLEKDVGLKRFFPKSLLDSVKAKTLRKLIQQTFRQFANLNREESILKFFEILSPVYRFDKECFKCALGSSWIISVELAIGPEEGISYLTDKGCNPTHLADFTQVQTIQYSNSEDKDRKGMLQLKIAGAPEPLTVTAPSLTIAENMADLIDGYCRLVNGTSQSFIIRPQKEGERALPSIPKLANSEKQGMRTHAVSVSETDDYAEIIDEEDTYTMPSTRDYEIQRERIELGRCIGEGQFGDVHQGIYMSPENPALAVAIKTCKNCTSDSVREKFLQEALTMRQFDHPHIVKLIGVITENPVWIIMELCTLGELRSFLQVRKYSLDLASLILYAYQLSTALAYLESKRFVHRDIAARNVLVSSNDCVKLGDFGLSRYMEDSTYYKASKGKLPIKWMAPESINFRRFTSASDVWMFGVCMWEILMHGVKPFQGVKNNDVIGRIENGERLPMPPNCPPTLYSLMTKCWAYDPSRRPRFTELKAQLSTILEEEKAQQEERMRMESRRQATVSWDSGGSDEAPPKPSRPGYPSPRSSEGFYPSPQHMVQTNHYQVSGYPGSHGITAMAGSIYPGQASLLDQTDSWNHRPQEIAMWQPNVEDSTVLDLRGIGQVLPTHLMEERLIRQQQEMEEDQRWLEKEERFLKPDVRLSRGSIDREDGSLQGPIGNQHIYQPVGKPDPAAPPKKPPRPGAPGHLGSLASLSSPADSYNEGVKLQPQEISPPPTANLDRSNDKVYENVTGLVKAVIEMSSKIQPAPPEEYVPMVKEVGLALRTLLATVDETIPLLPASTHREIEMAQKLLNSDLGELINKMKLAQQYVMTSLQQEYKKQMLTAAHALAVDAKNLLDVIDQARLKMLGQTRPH

[12] = tested on: Fibrinogen (Alexa647-labelled); assay: fibrinogen binders on compound microarrays, profiling panel, artefact control for SMM control-protein annotation, biochemical, small-molecule microarray, 635/667 nm fluorescence (AID 1131); conditions: fibrinogen-A647 binding fluorescence, higher = more signal;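 also: z-score merges 667 nm fluorescence with per-spot signal-to-noise over triplicate slides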
[13] = target: Follistatin (Homo sapiens) (UniProt P19883); assay: follistatin binders on small-molecule microarrays, primary screen, biochemical, small-molecule microarray, 635/667 nm fluorescence (AID 1132); conditions: FST binding, 635 nm fluorescence, higher = more signal
Chain of Follistatin (Homo sapiens) (P19883 whole entry, looked up): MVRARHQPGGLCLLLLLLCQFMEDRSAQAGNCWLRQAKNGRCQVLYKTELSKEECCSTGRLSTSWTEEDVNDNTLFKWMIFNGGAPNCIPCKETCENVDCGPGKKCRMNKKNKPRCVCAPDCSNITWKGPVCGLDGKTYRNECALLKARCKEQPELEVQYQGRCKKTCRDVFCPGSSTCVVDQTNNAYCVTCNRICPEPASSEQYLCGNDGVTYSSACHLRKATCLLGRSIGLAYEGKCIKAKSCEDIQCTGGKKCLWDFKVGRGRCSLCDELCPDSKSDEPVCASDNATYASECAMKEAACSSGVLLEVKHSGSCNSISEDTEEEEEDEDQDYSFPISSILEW

[14] = target: Fibroblast growth factor 2 (Homo sapiens) (UniProt P09038); assay: FGF2 binders on small-molecule microarrays, primary screen, biochemical, small-molecule microarray, 635/667 nm fluorescence (AID 1133); conditions: small-molecule microarray binding, FGF2, fluorescence 635/667; higher = more signal
Chain of Fibroblast growth factor 2 (Homo sapiens) (P09038 whole entry, looked up): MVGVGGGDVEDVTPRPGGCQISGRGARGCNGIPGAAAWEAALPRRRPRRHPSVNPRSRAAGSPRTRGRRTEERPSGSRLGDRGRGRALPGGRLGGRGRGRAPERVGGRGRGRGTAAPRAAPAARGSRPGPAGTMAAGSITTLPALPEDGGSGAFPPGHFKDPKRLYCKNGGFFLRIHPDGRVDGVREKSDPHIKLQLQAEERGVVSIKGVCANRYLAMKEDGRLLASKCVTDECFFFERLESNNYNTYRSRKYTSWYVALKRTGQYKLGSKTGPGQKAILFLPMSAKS

[15] = mitochondrial membrane potential change in A549 cells, profiling panel, cell-based, JC-1 fluorescence, basal, 24 h, 100 nL (AID 1138); conditions: higher = more signal;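 also: A549 lung adenocarcinoma cells under basal conditions with no added stimulus; test concentration not given here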
Lefty1 = Lefty1 binders on small-molecule microarrays, primary screen, biochemical, small-molecule microarray, 635/667 nm fluorescence (AID 1139); conditions: small-molecule microarray binding, fluorescence 635/667; higher = more signal
[16] = tested on: wheat germ agglutinin (Triticum aestivum), Alexa647-labelled; assay: wheat germ agglutinin binders on compound microarrays, profiling panel, artefact control for SMM control-protein annotation, biochemical, small-molecule microarray, 635/667 nm fluorescence (AID 1140); conditions: WGA-A647 binding, 635 nm fluorescence, higher = more signal;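 also: score merges 667 nm feature emission with signal to noise over triplicate slides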
[17] = target: Luciferin 4-monooxygenase (Photinus pyralis) (UniProt P08659); assay: firefly luciferase enzyme inhibitors, primary screen, biochemical, luminescence, purified enzyme, 2006 set (AID 1141); conditions: SteadyGlo luminescence, 30 min, higher = more signal, called active from +8 up or from −8 down;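 also: cell-free assay with purified firefly luciferase at 100 ng per well in PBS; test concentration not given here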
Chain of Luciferin 4-monooxygenase (Photinus pyralis) (P08659 whole entry, looked up): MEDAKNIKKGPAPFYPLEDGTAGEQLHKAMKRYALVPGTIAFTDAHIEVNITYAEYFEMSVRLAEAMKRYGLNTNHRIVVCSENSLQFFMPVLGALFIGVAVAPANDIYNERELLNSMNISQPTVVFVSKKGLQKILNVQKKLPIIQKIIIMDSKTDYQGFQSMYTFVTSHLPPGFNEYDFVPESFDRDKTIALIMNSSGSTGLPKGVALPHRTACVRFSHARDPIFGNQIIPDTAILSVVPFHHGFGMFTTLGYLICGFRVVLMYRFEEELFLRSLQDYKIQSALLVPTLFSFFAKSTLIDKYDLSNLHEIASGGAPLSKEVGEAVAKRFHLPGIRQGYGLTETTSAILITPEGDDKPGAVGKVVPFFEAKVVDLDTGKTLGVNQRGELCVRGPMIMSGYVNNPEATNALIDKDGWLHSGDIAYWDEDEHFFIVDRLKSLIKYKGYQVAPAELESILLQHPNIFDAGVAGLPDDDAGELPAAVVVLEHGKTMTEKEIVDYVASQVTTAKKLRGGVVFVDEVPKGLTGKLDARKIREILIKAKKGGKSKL

SMILES | composite z-score (Albumin (Bos taurus)) | composite Z-score [1] | composite z-score [2] | composite z-score [3] | composite z-score [4] | composite z-score [5] | composite z-score [6] | composite z-score (Sam68 (KHDRBS1)) | composite z-score [7] | composite z-score [8] | composite z-score [9] | composite z-score [10] | composite z-score [11] | composite z-score [12] | composite z-score [13] | composite z-score [14] | z-score [15] | composite z-score (Lefty1) | composite z-score [16] | z-score [17]
COc1ccc([Si](C)(C)[C@@H]2[C@@H](CCO)O[C@]3(C(=O)N(Cc4ccccc4)c4ccc(N5C(=O)COc6ccccc65)cc43)[C@H]2C)cc1 | 0.187 | 0.685 (inactive) | -0.0077 | -0.0731 | 0.426 | 0.841 | 0.719 | 0.929 | -0.237 | 0.822 | 0.807 | 1.13 | 0.294 | 0.191 | 0.197 | -0.177 | -0.081 | 0.351 | 0.622 | 0.806 (inactive)
Cc1ccc(-c2cccc(=O)o2)cc1 | -0.682 | -1.14 (inactive) | -0.15 | -0.108 | -0.501 | 0.0688 | 0.258 | -1.39 | 0.183 | -0.413 | -1.57 | -0.935 | -0.404 | -0.551 | 0.272 | 0.156 | -0.241 | -0.33 | -0.233 | -1.23 (inactive)
O=C1N(CCS(=O)(=O)c2ccccc2)c2ccccc2[C@H]2OC(c3ccc(OCCCO)cc3)=N[C@@]12CCS(=O)(=O)c1ccccc1 | -1.18 | 1.11 (inactive) | 0.674 | 0.445 | 0.352 | 2.82 | 0.226 | 1.29 | 1.07 | 1.16 | 3.19 | 1.21 | 0.634 | 0.943 | 1.42 | 1.74 | -1.23 | 0.589 | 0.816 | -3.3 (inactive)
O=C1C[C@@](C(=O)O)(c2ccc([N+](=O)[O-])cc2)[C@@H](c2ccc(CO)cc2)N1CC12CC3CC(CC(C3)C1)C2 | 0.656 | -0.261 (inactive) | 0.18 | 0.0362 | 0.46 | 1.74 | 0.611 | 1.19 | -0.346 | 0.687 | 1.2 | 1.19 | 0.486 | 0.732 | 0.563 | -0.119 | 2.19 | 0.43 | 1.02 | -0.162 (inactive)
CC1CC/C=C\[C@H]2OC34C=CCN(c5ccc(Cl)cc5)C(=O)[C@H]3N(C(CO)C(C)C)C(=O)[C@]4(C)C2C(=O)O1 (stereo not given in full) | 0.788 | -0.0965 (inactive) | -0.28 | -0.174 | 0.859 | 0.253 | 0.438 | -0.932 | -0.169 | -0.983 | 0.776 | -0.512 | -0.432 | -0.787 | -0.648 | -0.87 | 0.34 | -0.626 | -0.281 | -0.391 (inactive)
CN(C)C(=O)[C@]1(Cc2ccccc2N=[N+]=[N-])N=C(c2ccc(OCCCO)cc2)O[C@@H]1c1ccccc1CN=[N+]=[N-] | 0.828 | -0.136 (inactive) | 0.473 | -0.0349 | 0.684 | 2.53 | 0.635 | 1.3 | -0.21 | 0.875 | 1.28 | 1.25 | 0.651 | 1.06 | 1.23 | 1.06 | 0.417 | 0.624 | 0.763 | -0.307 (inactive)
